Results on eight compounds are retold here after PubChem BioAssay (NCI).

About 83,000 compounds went through this panel and 20% of them were active in at least one assay; those are over-represented in the sample as a whole.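 Interpretation: 100, growth as untreated; towards 0, rising growth inhibition; 0, no net growth; 0 to -100, cell death. Compounds scoring below 10 were considered active.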 Values without a mark were called inactive. Active and inactive are the calls of the source.

What all share (assay): NCI-60 one-dose screen, 48 h (100 = growth as untreated, 0 = no growth, -100 = all killed)
The subject of test [1] is HCT-15 colon. The settings on record: 10 µM unless noted.
For test [2], the system named is SNB-75 CNS. Particulars: 10 µM unless noted.
The test system of test [3] is SNB-19 CNS. Particulars: 10 µM unless noted.
Test [4] concerns U251 CNS. The settings on record: 10 µM unless noted.
The subject of test [5] is PC-3 prostate. The settings on record: 10 µM unless noted.
Test [6] has as its system SK-MEL-5 melanoma. The settings on record: 10 µM unless noted.
Test [7] deals with UACC-62 melanoma. The settings on record: 10 µM unless noted.
Test [8] concerns LOX IMVI melanoma. Particulars: 10 µM unless noted.
Test [9] has as its system SK-MEL-28 melanoma. Particulars: 10 µM unless noted.
Test [10] has as its system SK-MEL-2 melanoma. The settings on record: 10 µM unless noted.
Test [11] relates to EKVX NSCLC. The settings on record: 10 µM unless noted.
In test [12] the test system is SN12C renal. Particulars: 10 µM unless noted.
The subject of test [13] is UO-31 renal. Particulars: 10 µM unless noted.
In test [14] the test system is TK-10 renal. The settings on record: 10 µM unless noted.
Test [15] relates to ACHN renal. Particulars: 10 µM unless noted.
Test [16] concerns A498 renal. Particulars: 10 µM unless noted.
The test system of test [17] is CCRF-CEM leukemia. The settings on record: 10 µM unless noted.
For test [18], the system named is MOLT-4 leukemia. The settings on record: 10 µM unless noted.
In test [19] the test system is CAKI-1 renal. Particulars: 10 µM.

With `CCCCCCCCCC[C@@H](C)[C@@H]1CC(=O)N[C@H]([C@@H](C)O)C(=O)N[C@@H](C)C(=O)N[C@H](C)C(=O)N[C@@H](CCC(N)=O)C(=O)N[C@H](Cc2ccc(O)cc2)C(=O)N[C@@H](C(C)CC)C(=O)O1` (some centres not stated), the growth in [1] was 101%; in [2], 52.5%; in test [3] it was 51.9%; in [4] it was 51.6%; in [5] it was 39%; in test [6], 48.1%. Besides, the growth in test [7] is 92.4%; in test [8] it was 71.2%; in [9], 82.5%; in test [10] it was 65.5%; in [11], 66.6%; in test [12] it was 66.5%. The growth in test [13] is 79.6%; in test [14] it was 47.9%; in test [15], 98.3%; in [16] it was 64.3%; in [17] it was 63.2%; in test [18], 41.1%.

Take `CCCCCCNC(=O)Oc1ccc(/C(=C(/C)c2ccc(Cl)cc2)c2ccc(OCCN3CCCC3)cc2)cc1`: the growth in [1] was 0.291% (active); in test [2], 67.2%; in [3], 45%; in test [4], 29.6%; in [5] it was 37.5%; in test [6] it was 14.9%. Besides, the growth in test [7] is 20.8%; in test [8], -98.6% (active); in [9], -49.4% (active); in test [10], 78%; in [11], 53.4%; in [12] it was 50.4%. Besides, the growth in [13] was 18.1%; in test [14], 86%; in [15] it was 37.5%; in [19] it was 55.3%; in [17], 4.42% (active).

For the compound `C=C(C)C(=O)O[C@H]1C[C@@]2(C)OC(=CC2=O)/C(C)=C\[C@H]2OC(=O)C(=C)[C@H]12`, the growth in [1] is 1.22% (active); in [2], 33.3%; in test [3], 49.1%; in test [4], 6.75% (active); in test [5] it was -2.26% (active); in test [8] it was -58.6% (active). Also, the growth in test [10] is -28% (active); in test [11], 21.1%; in test [13], -88.9% (active); in [14], -76.3% (active); in test [15] it was -11.7% (active); in test [19], 5.49% (active). In addition, the figures for the growth in test [16], in test [17] and in test [18] were 21%, -31.8% (active) and -4.17% (active), respectively.

As for `IP(CCCSc1n(Cc2ccc3ccccc3c2)c(-c2ccccc2)c(-c2ccccc2)[n+]1Cc1ccc2ccccc2c1)(c1ccccc1)(c1ccccc1)c1ccccc1`, the growth in test [1] was 94.5%; in test [2], 43%; in test [3] it was 16.6%; in [4], 10.3%; in [6], 67.6%; in test [7], 26.6%. Moreover, the growth in test [8] was 8% (active); in test [9], 32.8%; in [10], 2.52% (active); in [11], 32%; in [12] it was 57%; in test [13], 70.1%. Moreover, the growth is 66.9% in test [14]; 87.9% in test [15]; 77.6% in test [19]; 32.5% in test [17]; 46.7% in test [18].

`O=C1c2c(c3c4cc(Br)ccc4[nH]c3c3ccc4ccccc4c23)C(=O)N1CCN1CCCCC1`: the growth was -60% (active) in test [1]; 49.6% in [2]; 37.7% in test [3]; -10.9% (active) in test [4]; 65% in [5]; 68.3% in test [6]. Besides, the growth is 59.5% in [7]; 93.5% in [9]; 112% in test [10]; 81.1% in test [11]; 41.1% in test [12]; 48.7% in test [13]. The growth in test [14] is 132%; in test [15], 18.5%; in test [19], 31.2%; in test [16], 72.7%; in test [17] it was -0.774% (active); in test [18], -1.44% (active).

With `CCNC(=O)Oc1ccc(/C(=C(/C)c2ccc(Cl)cc2)c2ccc(OCCN(C)C)cc2)cc1`, the growth in test [1] was 47%; in [2], 75.4%; in [3], 81.1%; in test [4] it was 58.8%; in test [5] it was 62.8%; in [6], 70.7%. Moreover, the growth is 86.4% in test [7]; 41.5% in test [8]; 93.4% in test [9]; 98% in test [10]; 72.1% in [11]; 77.8% in test [12]. The growth is 61.7% in test [13]; 92% in test [14]; 91.4% in test [15]; 73.4% in test [19]; 66.7% in [17]; 50.4% in [18].

As to `NC(=O)c1c(NC(=O)c2cccc(C(F)(F)F)c2F)sc2c1CCC(=O)C2`, the growth was 7.63% (active) in test [1]; 40.2% in test [2]; 18% in test [3]; 15.9% in [4]; -3.83% (active) in [6]; 11.1% in [7]. In addition, the growth in [8] was 19.2%; in test [9], 33.9%; in test [10], 102%; in [11], 40.8%; in test [12] it was 27.2%; in test [13], -7.62% (active). Further, the growth in test [14] is 29.8%; in test [15], 6.7% (active); in test [19], -8.99% (active); in [16] it was 70.9%; in test [17], 11.7%; in test [18], 13.5%.

As for `CCC(C)[C@H]1OC(=O)[C@H](C(C)C)N(C)C(=O)[C@@H](C(C)C)OC(=O)[C@H](C(C)C)N(C)C(=O)[C@@H](C(C)CC)OC(=O)[C@H](C(C)C)N(C)C1=O` (some centres not stated), the growth in [1] was 11.4%; in [3], 18.1%; in test [4], 12.5%; in test [5] it was 12.1%; in [6], -31.5% (active); in test [8], 7.89% (active). Moreover, the growth in test [9] was 32.2%; in [10], -14.6% (active); in test [11] it was 20.5%; in test [12], 4.12% (active); in test [13], -13.6% (active); in [14], -8.95% (active). In addition, the growth in test [15] was 7.98% (active); in test [16] it was -2.54% (active); in [17], 9.05% (active); in [18], -24.2% (active).
